Rows were chosen to be rich in hits. Some 3.4% of all compounds tested hit in one or more screens of this group.
AmpC inh no detg – inhibitors of E. coli AmpC beta-lactamase without detergent. P00811. 330,000 compounds, 0.52% hits. Potency, µM (highest dose often 57.1 µM), for inactives: top-dose activity change, negative = inhibition, actives largely listed as inhibitors. AID 485341. AmpC nitrocefin hydrolysis, absorbance 480 nm, 0.0001% Triton;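 note: plate controls were no compound for no effect and no enzyme for full effect; nearly all actives have a fitted effect of over 20% in size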
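AmpC (5.3 nM in the dispensed reagent) in 20 mM phosphate pH 7.0 with 0.01% (detergent screen) or 0.0001% Triton X-100 was preincubated with compounds for 15 min at room temperature. Nitrocefin was then added from an 800 uM solution, and hydrolysis was followed at 480 nm.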
Giardia FBPA inh-1 – Giardia lamblia aldolase inhibition. Potency, µM (series often up to 59.6 µM), for inactives: at the top dose activity, negative = inhibition, usual class: inhibitors. A8B2U2. 290,000 compounds, 0.71% hits. purified Giardia FBPA; note: nearly all actives have a fitted effect of over 55% in size
Target sequence (A8B2U2 whole entry, looked up): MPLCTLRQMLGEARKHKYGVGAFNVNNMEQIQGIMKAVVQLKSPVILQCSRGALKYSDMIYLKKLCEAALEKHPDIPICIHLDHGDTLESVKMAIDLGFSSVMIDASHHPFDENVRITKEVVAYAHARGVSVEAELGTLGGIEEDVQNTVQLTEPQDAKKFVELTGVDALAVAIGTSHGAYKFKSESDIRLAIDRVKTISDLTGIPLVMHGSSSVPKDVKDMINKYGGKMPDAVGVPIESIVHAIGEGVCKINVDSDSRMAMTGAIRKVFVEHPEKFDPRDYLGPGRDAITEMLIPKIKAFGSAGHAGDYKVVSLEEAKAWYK
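40 nM FBPA preincubated 10 min at RT with compound (up to 57.5 uM final), then substrate plus GAPDH/TPI/NAD/arsenate coupling and diaphorase/resazurin added. Fluorescence read after 20 min at RT, 525/598 nm.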
AmpC detergent – AmpC beta-lactamase inhibition with detergent present. P00811. AmpC hydrolysis of nitrocefin, absorbance 480 nm, 0.01% Triton. Potency, µM (doses to about 114 µM), inactives show at the highest dose activity change, negative = inhibition, actives largely listed as inhibitors. 370,000 compounds, 0.041% hits. AID 485294;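 note: 0% = no-compound wells and -100% = no-enzyme wells; nearly all actives have a fitted effect of over 25% in size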
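AmpC (5.3 nM in the dispensed reagent) in 20 mM phosphate pH 7.0 with 0.01% (detergent screen) or 0.0001% Triton X-100 was preincubated with compounds for 15 min at room temperature. Nitrocefin was then added from an 800 uM solution, and hydrolysis was followed at 480 nm.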
Sm TGR block – blocks Schistosoma mansoni thioredoxin glutathione reductase | 360,000 compounds, 3% hits | purified TGR, DTNB reduction, TNB absorbance 405 nm | Potency, µM (series often up to 114 µM), for the others: at the top dose activity change, negative = inhibition, most hits filed as inhibitors | Q962Y6; note: nearly all actives have a fitted effect of over 60% in size
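Kinetic colorimetric format: TGR-catalysed, NADPH-driven DTNB reduction monitored via TNB absorbance. Enzyme dispensed at 20 nM; compound exposure 15 min at room temperature before reaction start.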
RE007 growth inh – less growth of the S. pombe RE007 Vpr strain | Potency, µM (doses to about 92.2 µM), for the others: at the highest dose activity change, negative = less growth, actives largely listed as inhibitors | AID 651644 | S. pombe RE007 Vpr strain, BacTiter-Glo ATP luminescence, 24 h | 360,000 compounds, 0.21% hits; active = well fitted falling curve with a large enough effect; inconclusive = small, poorly fitted or top-dose-only effect; inactive = no such curve, though single readings can be large or run the other way; note: nearly all actives have a fitted effect of over 50% in size
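Fission yeast RE007 carrying one integrated HIV-1 vpr copy, seeded at OD 0.01 in PMG+AL medium with 23 nL pinned compound. Grown 24 h at 30 degrees; viability read by BacTiter-Glo luminescence after 5 min.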
Giardia growth – inhibitors of Giardia lamblia growth; shares compounds with Giardia FBPA inh-1; Giardia lamblia trophozoite growth inhibition; Potency, µM (doses to about 57.5 µM), for inactives: top-dose activity change, negative = inhibition, actives largely listed as inhibitors; 1,500 compounds, 5% hits; AID 2785;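 note: trophozoites exposed to compound for 48 h at 37 °C; nearly all actives have a fitted effect of over 70% in size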
Mammalian tox – mammalian cytotoxicity of Giardia aldolase inhibitor hits; shares compounds with Giardia FBPA inh-1; mammalian cell viability counter-screen, qHTS; Potency, µM (series often up to 57.5 µM), for the others: at the top dose viability change, negative = toxicity, usual class: inhibitors; 1,500 compounds, 4% hits; AID 2786;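 note: Chinese hamster ovary cells used as mammalian cytotoxicity surrogate; viability measured as cellular ATP by luminescence; compound exposure lasted 48 h before reading; nearly all actives have a fitted effect of over 60% in size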
Giardia FBPA inh-2 – confirmation of Giardia fructose-bisphosphate aldolase inhibitors | shares compounds with Giardia FBPA inh-1 | purified Giardia aldolase enzyme activity, qHTS | Potency, µM (doses to about 57.5 µM), for inactives: at the highest dose activity change, negative = inhibition, most hits filed as inhibitors | 1,500 compounds, 5% hits | AID 2787; note: nearly all actives have a fitted effect of over 45% in size
Rabbit FBPA inh – rabbit FBP aldolase inhibition by Giardia aldolase hits; AID 2794; shares compounds with Giardia FBPA inh-1; 1,500 compounds, 4% hits; Rabbit muscle FBPA enzyme inhibition, selectivity counter-screen; Potency, µM (doses to about 57.5 µM), for the others: top-dose activity, negative = inhibition, usual class: inhibitors; note: nearly all actives have a fitted effect of over 60% in size
Target sequence (P00883 whole entry, looked up): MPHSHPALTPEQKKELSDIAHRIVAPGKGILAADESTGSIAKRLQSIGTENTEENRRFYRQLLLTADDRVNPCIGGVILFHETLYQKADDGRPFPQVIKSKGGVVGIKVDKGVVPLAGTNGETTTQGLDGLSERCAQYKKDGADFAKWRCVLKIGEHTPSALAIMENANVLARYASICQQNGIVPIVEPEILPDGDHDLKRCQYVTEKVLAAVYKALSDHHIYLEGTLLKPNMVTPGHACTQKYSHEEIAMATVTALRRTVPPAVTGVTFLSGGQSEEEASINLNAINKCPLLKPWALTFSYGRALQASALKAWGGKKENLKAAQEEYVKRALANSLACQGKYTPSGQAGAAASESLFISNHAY
GAPDH coupling – GAPDH inhibition flagged for Giardia aldolase hits; shares compounds with Giardia FBPA inh-1; GAPDH coupling enzyme counterscreen, biochemical, qHTS; Potency, µM (top dose mostly 57.5 µM), for the others: at the top dose activity change, negative = inhibition, most hits filed as inhibitors; 1,500 compounds, 6% hits; AID 2795; note: nearly all actives have a fitted effect of over 55% in size
The depositor's hits bear a star; u = inconclusive; x = no result given; [ ] = another dose, or the depositor's remark. Unless noted, calls come from the whole dose curve; as a rule, active = well fitted curve in the direction sought with a large enough effect; inconclusive = small, poorly fitted or top-dose-only effect, or another doubt; inactive = no such curve, though single readings can be large; an effect the other way counts as inactive or inconclusive. Unless noted, % is set by controls: 0 for no effect and ±100 for the full control effect; potency is the fitted concentration of half-maximal effect.

SMILES	AmpC inh no detg	Giardia FBPA inh-1	AmpC detergent	Sm TGR block	RE007 growth inh	Giardia growth	Mammalian tox	Giardia FBPA inh-2	Rabbit FBPA inh	GAPDH coupling
O=C(COc1ccc(Br)cc1)Nc1ccncc1	-16.1%	0.6%	u	-30.2%	-21.9%	x	x	x	x	x
Cn1c(=O)[nH]c(=O)c2c1nc(Br)n2CCOc1ccccc1	-20.6%	0.2%	-2.3%	-18.0%	3.7%	x	x	x	x	x
COc1ccc(OC)c(-c2csc(NC(=O)c3ccc(F)cc3)n2)c1	-20.7%	22.4µM*	-3.1%	13.7%	-10.2%	-9.5%[10.4 µM]	-17.3%	3.3%	6.0%	1.7%
COc1cccc(N2CCN(C(=O)CCc3nnc4ccc(N5CCOCC5)nn34)CC2)c1	48.2%	-3.4%	1.8%	u	-7.0%	x	x	x	x	x
O=C(Nc1nccc(-c2cccs2)n1)c1ccccc1Cl	-18.5%	7.92µM*	-5.5%	0.0%	-9.3%	-6.2%	-9.3%	25.1µM*	25.1µM*	15.8µM*
O=C(N/N=C/c1ccccn1)c1cc(-c2ccccc2Cl)n[nH]1	-44.5%	15.8µM*	3.8%	3.1%	27.3%	-19.0%	-8.5%	-7.9%	-13.6%	-18.4%
COc1ccc(C2=NN3C(C2)c2ccccc2OC3c2cccs2)cc1 (centres undefined)	-25.1%	-4.1%	4.1%	u	u	x	x	x	x	x
Cn1cnc(Sc2ncnc3nc[nH]c23)c1[N+](=O)[O-]	-10.1%	14.1µM*	-5.2%	u	47.7%	u	10.1%	1.2%	-3.3%	4.1%
Cc1ccc(C(=O)c2no[n+]([O-])c2C(=O)c2ccc(C)cc2)cc1	-52.3%	15.8µM*	u	0.0%	31.6µM*	-5.4%	-2.1%	-6.6%	u	-27.1%
Cc1ccc(N2C(=O)[C@@H]3[C@H](C2=O)C2c4ccccc4C=CN2[C@@H]3C(=O)c2ccco2)c(C)c1 (some centres undefined)	2.8%	u	-15.0%	u	-4.3%	x	x	x	x	x
O=C(N/N=C/c1ccccn1)c1cccc(S(=O)(=O)N2CCCC2)c1	-7.7%	15.8µM*	7.7%	6.6%	11.4%	4.4%[10.4 µM]	5.4%	6.0%	7.1%	-0.1%
CCOC1C(=O)NC(=O)N1Cc1ccccc1 (centres undefined)	-9.6%	28.2µM*	-10.8%	-3.3%	13.9%	11.5%	-7.0%	12.7%	10.2%	4.7%
O=C(Nc1nccs1)C1CC(=O)N(c2ccccc2Cl)C1 (centres undefined)	-8.8%	-0.2%	1.1%	-3.5%	5.9%	x	x	x	x	x
O=C(CSc1nccn1-c1ccc(Cl)cc1)Nc1nc2ccccc2s1	x	x	-6.2%	0.9%	x	x	x	x	x	x
COc1cc(OC)cc(C(=O)NC(=S)Nc2nnn(C)n2)c1	-22.8%	3.54µM*	-2.0%	u	-5.9%	-17.9%[38.3 µM]	-4.6%	3.4%	9.0%	10.0%
Cc1ccc(-c2nc(S(=O)(=O)c3ccccc3)c(SCC(=O)NC3CCCCC3)o2)cc1	x	x	6.2%	-5.0%	x	x	x	x	x	x
COc1ccc(OC)c(C2CC(=O)N3CN(c4cccc(Cl)c4)CSC3=C2C#N)c1 (centres undefined)	-44.5%	3.54µM*	u	50.1µM*	-11.4%	21.5%	5.4%	-17.4%	-23.6%	-19.2%
Cc1ccc(CN2C(=O)CSc3ccc(C(=O)NCCN4CCOCC4)cc32)cc1	61.5%	8.6%	-6.5%	2.9%	-7.6%	x	x	x	x	x
COc1cc(/C=C/C(=O)OCC(=O)NC(=O)NC(C)C)ccc1OCC#N	-7.8%	-1.1%	-11.5%	0.2%	0.2%	x	x	x	x	x
O=C(NC(Cc1c[nH]c2ccccc12)C(=O)O)c1ccc2c(c1)OCO2 (centres undefined)	-20.7%	2.9%	1.9%	0.6%	-6.6%	x	x	x	x	x
COc1cc(/C=N/n2c(=S)[nH]nc(C)c2=O)cc([N+](=O)[O-])c1O	-21.9%	15.8µM*	1.4%	u	-5.9%	u	-3.9%	2.1%	-9.3%	3.6%
COc1ccc(S(=O)(=O)N(C)CC(=O)NC2CCCC2)cc1OC	-10.4%	x	5.4%	0.1%	5.4%	x	x	x	x	x
NC(=S)N/N=C1\c2ccccc2-c2c(C(=O)O)cccc21	-41.6%	3.98µM*	-2.0%	1.5%	-17.2%	3.6%[10.4 µM]	2.1%	5.9%	2.9%	11.3%
Cc1c(NC(=O)C(C)OC(=O)C23CC4CC(CC(Br)(C4)C2)C3)c(=O)n(-c2ccccc2)n1C (centres undefined)	-12.3%	1.4%	-2.1%	13.0%	-10.9%	x	x	x	x	x
Cc1ccc(CNC(=O)CSc2nc3ccccc3[nH]2)cc1	-19.3%	12.6µM*	0.1%	-1.6%	-4.0%	38.7%	3.5%	4.5%	8.3%	-9.1%
SMILES	AmpC inh no detg	Giardia FBPA inh-1	AmpC detergent	Sm TGR block	RE007 growth inh	Giardia growth	Mammalian tox	Giardia FBPA inh-2	Rabbit FBPA inh	GAPDH coupling
O=C(Cn1ncc(Cl)c(Cl)c1=O)c1ccc(Cl)cc1	-29.1%	4.2%	-6.0%	u	27.0%	x	x	x	x	x
CCCCCn1c(NCc2ccco2)nc2ccccc21	2.5%	2.7%	u	-4.4%	-1.9%	x	x	x	x	x
CC(=O)Nc1nc(-c2ccc(Cl)cc2)nc(C)c1C(C)=O	9.8%	7.06µM*	u	-25.1%	17.5%	-0.2%[10.4 µM]	-16.5%	-7.2%	6.8%	4.8%
Cc1cccc(C)c1NC(=O)CSc1nnc(-c2ccco2)c(-c2ccco2)n1	-27.6%	7.92µM*	-1.4%	1.78µM*	7.7%	-0.2%[10.4 µM]	15.1%	u	-22.8%	u
CCCCc1c(O)nc(SC2CC(=O)N(c3ccc(C(=O)OCC)cc3)C2=O)[nH]c1=O (centres undefined)	-42.6%	7.08µM*	u	-29.7%	33.0%	-1.4%[10.4 µM]	-0.5%	-1.1%	10.5%	12.1%
COC(=O)c1cc(C)nc2c1C(=O)C(=O)C=C2N1CCOCC1	-15.4%	0.251µM*	1.3%	u	-1.8%	25.1µM*	20µM*	1.26µM*	1.41µM*	1.41µM*

Screens as filed in PubChem.
